{
  "source": "PubChem BioAssay AID588499",
  "about": "(NMMLSC, 2011)",
  "note": "Screen size: about 360,000 compounds; about 610 (0.17%) were called active. Roughly 2% stayed inconclusive and do not appear here. The full list was thinned out, with actives kept by preference. Values without a mark were called inactive. Cut-off read from the data, not from the text of the source: active = inhibition above about 30%; inconclusive = no clear call, values can overlap the other calls; inactive = below that.",
  "data": [
    {"system": "Botulinum neurotoxin type A light chain protease (Clostridium botulinum A str. ATCC 3502)", "assay": "BoNT/A light chain protease inhibitors, primary screen, biochemical, flow cytometry, MLPCN library (AID 588499); note: plate controls were buffer without enzyme for full effect and enzyme alone for no effect", "conditions": "multiplex microsphere protease substrate cleavage, at 10 µM, stronger effect = higher value", "values": [
      {"molecule": "COC(=O)C[n+]1cccc2ccccc21", "inhibition": "28.6%"},
      {"molecule": "Cc1ccc(C(=O)N2CCCc3ccccc32)c(Cl)c1", "inhibition": "-0.5%"},
      {"molecule": "COC(=O)c1c(NC(=O)COC(=O)[C@@H](NS(=O)(=O)c2ccccc2)C(C)C)sc2c1CCC2", "inhibition": "-0.3%"},
      {"molecule": "CC1CCCCC1NC(=O)NC(=O)COC(=O)C1=NN(c2ccccc2)C(=O)CC1", "note": "(stereo unspecified)", "inhibition": "-0.8%"},
      {"molecule": "CCc1nnc(NC(=O)CSc2nc3ccccc3c(=O)n2CCCOC)s1", "inhibition": "0.5%"},
      {"molecule": "O=[N+]([O-])c1ccc(NS(=O)(=O)c2ccccc2)c(Cl)c1", "inhibition": "-0.4%"},
      {"molecule": "O=C(O)CN(Cc1ccco1)S(=O)(=O)c1ccc(F)cc1", "inhibition": "-0.4%"},
      {"molecule": "C=C1C(=O)[C@]23C[C@H]1CCC2[C@@]1(C)C(C[C@@H]3O)[C@](C)(C(=O)O)CC[C@@H]1O", "note": "(stereo partly specified)", "inhibition": "0.1%"},
      {"molecule": "Cc1nc(-c2ccc(F)cc2)c(CC(=O)Nc2cccc(S(=O)(=O)N3CCOCC3)c2)s1", "inhibition": "1.2%"},
      {"molecule": "Cn1nc(N)c2ncc(C(Cl)(Cl)Cl)nc21", "inhibition": "0%"},
      {"molecule": "CC1CCCCC12NC(=O)N(CC(=O)Nc1ccc(S(=O)(=O)Nc3ncccn3)cc1)C2=O", "note": "(stereo unspecified)", "inhibition": "-0.7%"},
      {"molecule": "COc1ccc(C2OC(CCc3ccccc3)Cc3[nH]c(=S)[nH]c(=O)c32)cc1", "note": "(stereo unspecified)", "inhibition": "0.5%"},
      {"molecule": "O=C(O)c1ccc2c(=O)n3c(nc2c1)/C(=C/c1ccc(OC(F)F)cc1OC(F)F)CC3", "inhibition": "-1.9%"},
      {"molecule": "COc1ccc(/C(=N\\O)c2nccc3cc(OC)c(OC)cc23)cc1OC", "inhibition": "-0.2%"},
      {"molecule": "Cc1cccc(S(=O)(=O)N(C)C[C@H]2OCc3cnnn3CCCC(=O)N([C@@H](C)CO)C[C@H]2C)c1", "inhibition": "-0.3%"},
      {"molecule": "Oc1c(Cl)cc(Cl)c(Cl)c1Cc1c(O)c(Cl)cc(Cl)c1Cl", "inhibition": "-1%"},
      {"molecule": "COc1cc(C(=O)NCc2ccc3c(c2)cc(C)n3C)cc(OC)c1OC", "inhibition": "74.1% (active)"},
      {"molecule": "CC(C)CN(C(=O)CN1CCN(S(=O)(=O)c2ccccc2)CC1)c1c(N)n(CC(C)C)c(=O)[nH]c1=O", "inhibition": "-2.5%"},
      {"molecule": "CC1(C(=O)NS(=O)(=O)C2CC2)CCCN(C(=O)CSc2ccccc2)C1", "note": "(stereo unspecified)", "inhibition": "0.5%"},
      {"molecule": "CCN(CC)C(=O)Oc1ccc(Br)cc1C(=O)Nc1ccc(F)c(Cl)c1", "inhibition": "-0.8%"},
      {"molecule": "Cc1cc(C)c2c(c1)cc(C)c1nnc(SCC(=O)Nc3cc(C)on3)n12", "inhibition": "-0.7%"},
      {"molecule": "Cc1ccc(C(=O)O)cc1-c1ccc(/C=C2\\SC(=O)N(CC(=O)Nc3ccc4c(c3)OCO4)C2=O)o1", "inhibition": "0.8%"},
      {"molecule": "CC(C)C(C)(C#N)NC(=O)CSc1nncn1-c1ccccc1", "note": "(stereo unspecified)", "inhibition": "-0.7%"},
      {"molecule": "O=C(NCCCn1ccnc1)C(=O)c1cn(CC(=O)N2CCCCCC2)c2ccccc12", "inhibition": "30.5% (active)"},
      {"molecule": "O=c1[nH]snc1-c1c(Cl)cccc1Cl", "inhibition": "-0.7%"},
      {"molecule": "COc1ccc([C@H]2N[C@]3(CCCN(Cc4ccco4)C3=O)[C@H]3C(=O)N(C)C(=O)[C@@H]23)cc1", "inhibition": "-0.4%"},
      {"molecule": "CCNC(=S)N1CCN(c2ncccn2)CC1", "inhibition": "1.2%"},
      {"molecule": "O=C(NCCc1ccco1)C(=O)NCCC1CCCCN1S(=O)(=O)c1ccccc1", "note": "(stereo unspecified)", "inhibition": "-3.9%"},
      {"molecule": "COc1ccc(-c2cc3c(c4c2ccn4C)C2CCC3C2)cn1", "note": "(stereo unspecified)", "inhibition": "52.1% (active)"},
      {"molecule": "O=C(/C=C(O)/C=C/c1ccc(O)cc1)/C=C/c1ccc(O)cc1", "inhibition": "38.1% (active)"},
      {"molecule": "CN(CC(=O)Nc1ccc(F)cc1)CC(=O)N1CCCCC1", "inhibition": "0.4%"},
      {"molecule": "CCCCNC(=O)C[C@@H]1C[C@@]2(C(=O)OCC)CCC=C2N(Cc2ccco2)C1=O", "inhibition": "0.2%"},
      {"molecule": "CCN1CCN(c2ccc(S(=O)(=O)N3CCCCC3)cc2NC(=O)Cc2c(Cl)cccc2Cl)CC1", "inhibition": "-1.8%"},
      {"molecule": "CC1(C(=O)Nc2cccc(Oc3ccccc3)c2)CCN1Cc1ccccc1Cl", "note": "(stereo unspecified)", "inhibition": "-0.1%"},
      {"molecule": "COc1ccc(C2CC(c3cccs3)=NN2c2nc(C)c(C(C)=O)s2)cc1OC", "note": "(stereo unspecified)", "inhibition": "63.7% (active)"},
      {"molecule": "CCC(Cc1ccccc1)NC(=O)C1CCCCC1", "note": "(stereo unspecified)", "inhibition": "0.2%"},
      {"molecule": "O=C(CN1C(=O)c2ccc([N+](=O)[O-])cc2C1=O)Nc1nnc(C2CC2)s1", "inhibition": "-0.6%"},
      {"molecule": "CC(=O)Nc1cccc(Nc2ccc(C#N)cc2)c1", "inhibition": "0%"},
      {"molecule": "Cc1cc(C(C)(C)C)oc1C(=O)N(CC(=O)NC1CCCC1)Cc1ccc(Cl)cc1", "inhibition": "-0.3%"},
      {"molecule": "Cc1ccc(CNC(=O)C(=O)c2cn(CC(=O)N3CCCC3)c3ccccc23)cc1", "inhibition": "0%"},
      {"molecule": "COC(=O)c1ccc2nc(-c3ccc(C)cc3)c(Cc3ccc(OC)cc3C)n2c1", "inhibition": "0.7%"},
      {"molecule": "CSCC[C@H](NC(=O)NCc1cccs1)C(=O)O", "inhibition": "-0.9%"},
      {"molecule": "CCn1c(O)c(N=NC2=NC(=O)CS2)c2cc(C)ccc21", "inhibition": "-0.3%"},
      {"molecule": "COc1ccc(S(=O)(=O)N(CCCN2CCCC2=O)Cc2cc3c(C)ccc(C)c3[nH]c2=O)cc1", "inhibition": "0.4%"},
      {"molecule": "CCCCOCCCNC(=O)C[C@@H]1C[C@@]2(C(=O)OC)CCCCC=C2N(CCC2=CCCCC2)C1=O", "inhibition": "-0.3%"},
      {"molecule": "CCOc1ccc(NC(=S)N2CCCCCC2)cc1", "inhibition": "0%"}
    ]}
  ]
}
